In article PMC7862700, “An all-to-all approach to the identification of sequence-specific readers for epigenetic DNA modifications on cytosine”:

How the values were obtained:
Assay in all cases: DAPPL (digital affinity profiling via proximity ligation, sequencing); 10 mM Tris-HCl pH 7.5, 50 mM NaCl, 1 mM DTT, 4% glycerol, room temperature, 30 min; GST-TFs on glutathione beads, 16-mer random dsDNA library, 0.1% formaldehyde crosslink after washing; high values mean tight binding
FLI1 = target: T1, FLI1 (Homo sapiens, UniProt Q01543 1-452); settings: protein: recombinant; tags: N-terminal GST; dsDNA, one strand shown
T1 sequence: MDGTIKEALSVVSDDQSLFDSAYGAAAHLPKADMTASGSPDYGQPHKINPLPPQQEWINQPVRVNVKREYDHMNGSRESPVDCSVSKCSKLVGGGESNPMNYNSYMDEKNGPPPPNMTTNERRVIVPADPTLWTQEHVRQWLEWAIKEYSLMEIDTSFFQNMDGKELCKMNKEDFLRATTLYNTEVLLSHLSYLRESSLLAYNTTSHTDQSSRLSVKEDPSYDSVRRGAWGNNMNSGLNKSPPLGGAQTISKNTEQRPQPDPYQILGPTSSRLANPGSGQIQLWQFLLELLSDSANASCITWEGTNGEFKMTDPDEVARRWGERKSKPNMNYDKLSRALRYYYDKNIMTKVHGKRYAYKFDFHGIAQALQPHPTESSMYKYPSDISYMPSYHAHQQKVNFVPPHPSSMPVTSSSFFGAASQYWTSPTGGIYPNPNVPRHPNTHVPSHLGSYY
Method in brief: (§1)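 A tag-only sample was pooled with DNA-barcoded human transcription factors that had been expressed in yeast as GST fusions and captured on glutathione beads. The pools were incubated for 30 min at room temperature with 200 nmole of a random double-stranded 16-mer DNA library in Tris/NaCl/DTT/glycerol buffer, then washed, crosslinked with 0.1% formaldehyde, proximity-ligated (BsaI/T4 ligase, 1 h, 37 °C), PCR-amplified and sequenced on an Illumina NextSeq500. Binding signal is each hexamer's read frequency for a factor divided by its frequency for the tag-only sample.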

ELK1 = target: T2, ELK1 (Homo sapiens, UniProt P19419 1-428); settings: protein: recombinant; tags: N-terminal GST; dsDNA, one strand shown
T2 sequence: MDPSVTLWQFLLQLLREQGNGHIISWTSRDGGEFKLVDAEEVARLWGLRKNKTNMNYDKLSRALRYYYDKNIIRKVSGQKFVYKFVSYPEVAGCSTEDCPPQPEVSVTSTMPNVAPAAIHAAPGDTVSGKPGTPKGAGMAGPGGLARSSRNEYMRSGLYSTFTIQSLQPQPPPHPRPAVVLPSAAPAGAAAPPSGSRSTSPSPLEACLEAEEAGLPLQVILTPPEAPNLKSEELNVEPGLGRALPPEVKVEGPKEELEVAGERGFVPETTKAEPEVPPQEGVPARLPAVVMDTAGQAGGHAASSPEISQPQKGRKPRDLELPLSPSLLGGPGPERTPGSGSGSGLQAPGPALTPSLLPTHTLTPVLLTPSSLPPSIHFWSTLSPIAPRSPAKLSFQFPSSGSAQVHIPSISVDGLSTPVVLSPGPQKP
Method in brief: as §1

GABPA = target: T3, GABPA (Homo sapiens, UniProt Q06546 1-454); settings: protein: recombinant; tags: N-terminal GST; dsDNA, one strand shown
T3 sequence: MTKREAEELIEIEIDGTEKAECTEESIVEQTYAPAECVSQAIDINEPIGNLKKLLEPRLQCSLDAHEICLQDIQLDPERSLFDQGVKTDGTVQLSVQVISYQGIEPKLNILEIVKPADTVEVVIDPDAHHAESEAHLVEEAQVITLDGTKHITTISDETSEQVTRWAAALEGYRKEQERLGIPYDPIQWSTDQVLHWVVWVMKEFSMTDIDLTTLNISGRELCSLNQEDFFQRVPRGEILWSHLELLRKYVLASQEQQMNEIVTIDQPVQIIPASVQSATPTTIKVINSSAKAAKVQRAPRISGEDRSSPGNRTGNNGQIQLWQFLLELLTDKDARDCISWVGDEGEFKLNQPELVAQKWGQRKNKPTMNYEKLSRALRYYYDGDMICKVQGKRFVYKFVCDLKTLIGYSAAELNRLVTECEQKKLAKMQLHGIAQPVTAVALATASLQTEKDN
Method in brief: as §1

ERG = target: T4, ERG (Homo sapiens, UniProt P11308 1-479); settings: protein: recombinant; tags: N-terminal GST; dsDNA, one strand shown
T4 sequence: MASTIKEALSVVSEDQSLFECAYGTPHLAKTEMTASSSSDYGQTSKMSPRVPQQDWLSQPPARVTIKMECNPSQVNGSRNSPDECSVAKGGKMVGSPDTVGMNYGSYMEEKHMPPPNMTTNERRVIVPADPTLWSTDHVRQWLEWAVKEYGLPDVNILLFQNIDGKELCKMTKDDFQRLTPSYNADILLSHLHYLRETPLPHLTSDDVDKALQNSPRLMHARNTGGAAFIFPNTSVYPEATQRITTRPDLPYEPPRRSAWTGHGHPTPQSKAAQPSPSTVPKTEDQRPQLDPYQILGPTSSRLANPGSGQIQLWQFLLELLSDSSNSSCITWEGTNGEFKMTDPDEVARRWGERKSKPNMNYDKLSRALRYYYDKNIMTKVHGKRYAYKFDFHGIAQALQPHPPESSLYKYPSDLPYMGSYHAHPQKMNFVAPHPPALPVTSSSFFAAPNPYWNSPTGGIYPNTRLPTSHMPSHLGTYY
Method in brief: as §1

ELF1 = ELF1 (Homo sapiens, UniProt P32519 1-619); settings: protein: recombinant; tags: N-terminal GST; dsDNA, one strand shown
Sequence of ELF1 (P32519 whole entry): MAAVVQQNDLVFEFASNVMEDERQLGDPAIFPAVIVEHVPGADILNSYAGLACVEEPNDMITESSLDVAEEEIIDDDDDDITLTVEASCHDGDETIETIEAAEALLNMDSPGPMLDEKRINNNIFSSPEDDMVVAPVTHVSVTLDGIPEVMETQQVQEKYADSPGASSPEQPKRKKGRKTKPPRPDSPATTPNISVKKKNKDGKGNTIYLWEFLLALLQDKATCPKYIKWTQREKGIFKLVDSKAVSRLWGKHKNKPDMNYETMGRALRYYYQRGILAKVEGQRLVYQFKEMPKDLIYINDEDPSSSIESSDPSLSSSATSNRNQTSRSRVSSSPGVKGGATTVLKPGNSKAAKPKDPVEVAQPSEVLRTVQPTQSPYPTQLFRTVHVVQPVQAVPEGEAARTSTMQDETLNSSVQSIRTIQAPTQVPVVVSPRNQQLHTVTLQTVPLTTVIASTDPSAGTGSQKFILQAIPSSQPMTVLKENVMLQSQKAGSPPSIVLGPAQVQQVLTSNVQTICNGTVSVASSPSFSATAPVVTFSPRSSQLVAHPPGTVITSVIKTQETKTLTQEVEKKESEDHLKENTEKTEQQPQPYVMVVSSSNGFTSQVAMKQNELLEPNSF
Method in brief: as §1

EHF = target: T5, EHF (Homo sapiens, UniProt Q9NZC4 1-300); settings: protein: recombinant; tags: N-terminal GST; dsDNA, one strand shown
T5 sequence: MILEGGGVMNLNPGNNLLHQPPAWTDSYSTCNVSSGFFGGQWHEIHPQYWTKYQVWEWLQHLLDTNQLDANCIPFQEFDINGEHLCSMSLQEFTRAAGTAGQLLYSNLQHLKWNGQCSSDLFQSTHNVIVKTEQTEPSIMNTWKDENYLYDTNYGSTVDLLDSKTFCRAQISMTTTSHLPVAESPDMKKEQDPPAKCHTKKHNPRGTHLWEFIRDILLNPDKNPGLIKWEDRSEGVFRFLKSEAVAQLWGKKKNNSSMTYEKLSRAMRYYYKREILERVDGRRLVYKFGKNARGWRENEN
Method in brief: as §1

SPIB = SPIB (Homo sapiens, UniProt Q01892 1-262); settings: protein: recombinant; tags: N-terminal GST; dsDNA, one strand shown
Sequence of SPIB (Q01892 whole entry): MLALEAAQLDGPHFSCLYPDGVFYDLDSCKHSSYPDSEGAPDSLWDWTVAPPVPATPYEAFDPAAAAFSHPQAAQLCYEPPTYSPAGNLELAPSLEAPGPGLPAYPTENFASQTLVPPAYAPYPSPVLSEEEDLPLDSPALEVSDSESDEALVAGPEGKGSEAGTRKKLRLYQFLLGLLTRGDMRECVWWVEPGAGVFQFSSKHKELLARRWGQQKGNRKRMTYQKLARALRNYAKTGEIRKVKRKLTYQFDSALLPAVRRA
Method in brief: as §1

FEV = target: T6, FEV (Homo sapiens, UniProt Q99581 1-238); settings: protein: recombinant; tags: N-terminal GST; dsDNA, one strand shown
T6 sequence: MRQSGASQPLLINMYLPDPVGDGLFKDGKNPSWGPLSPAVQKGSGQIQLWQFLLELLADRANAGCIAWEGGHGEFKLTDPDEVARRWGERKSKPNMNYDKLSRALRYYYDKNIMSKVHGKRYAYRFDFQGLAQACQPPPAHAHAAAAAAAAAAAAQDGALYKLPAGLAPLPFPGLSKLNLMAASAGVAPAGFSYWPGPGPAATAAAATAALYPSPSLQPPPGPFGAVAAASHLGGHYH
Method in brief: as §1

ETV5 = ETV5 (Homo sapiens, UniProt P41161 1-510); settings: protein: recombinant; tags: N-terminal GST; dsDNA, one strand shown
Sequence of ETV5 (P41161 whole entry): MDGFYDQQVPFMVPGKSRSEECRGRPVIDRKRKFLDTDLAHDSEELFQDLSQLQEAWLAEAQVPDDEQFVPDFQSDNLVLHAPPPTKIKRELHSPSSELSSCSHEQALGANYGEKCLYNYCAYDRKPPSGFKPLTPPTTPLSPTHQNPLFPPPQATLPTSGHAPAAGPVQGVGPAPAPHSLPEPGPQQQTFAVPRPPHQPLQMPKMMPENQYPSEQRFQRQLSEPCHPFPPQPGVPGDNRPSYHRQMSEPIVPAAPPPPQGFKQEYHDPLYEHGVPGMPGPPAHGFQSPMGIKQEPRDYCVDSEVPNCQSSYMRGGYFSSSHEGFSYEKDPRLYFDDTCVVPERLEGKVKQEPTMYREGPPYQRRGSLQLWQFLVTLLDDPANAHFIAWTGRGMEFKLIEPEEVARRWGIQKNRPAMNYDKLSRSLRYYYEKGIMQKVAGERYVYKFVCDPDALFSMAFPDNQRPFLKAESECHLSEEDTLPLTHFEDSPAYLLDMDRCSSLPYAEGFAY
Method in brief: as §1

HSF1 = HSF1 (Homo sapiens, UniProt Q00613 1-529); settings: protein: recombinant; tags: N-terminal GST; chain copies: 3; dsDNA, one strand shown
Sequence of HSF1 (Q00613 whole entry): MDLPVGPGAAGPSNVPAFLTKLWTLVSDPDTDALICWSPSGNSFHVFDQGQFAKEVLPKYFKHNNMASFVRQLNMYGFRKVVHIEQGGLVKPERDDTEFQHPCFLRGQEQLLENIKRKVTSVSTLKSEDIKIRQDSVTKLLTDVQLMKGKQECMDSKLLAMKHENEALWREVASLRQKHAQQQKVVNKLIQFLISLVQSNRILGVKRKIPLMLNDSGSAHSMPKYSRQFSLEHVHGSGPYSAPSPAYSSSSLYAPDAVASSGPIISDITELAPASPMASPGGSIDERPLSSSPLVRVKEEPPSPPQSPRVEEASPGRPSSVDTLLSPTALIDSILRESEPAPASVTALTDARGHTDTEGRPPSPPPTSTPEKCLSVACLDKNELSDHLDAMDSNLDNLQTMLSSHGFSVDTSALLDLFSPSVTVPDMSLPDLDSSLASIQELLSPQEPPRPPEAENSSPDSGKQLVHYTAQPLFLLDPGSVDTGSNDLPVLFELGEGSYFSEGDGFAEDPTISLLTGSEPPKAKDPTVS
Method in brief: as §1

SPIC = target: T7, SPIC (Homo sapiens, UniProt Q8N5J4 1-248); settings: protein: recombinant; tags: N-terminal GST; dsDNA, one strand shown
T7 sequence: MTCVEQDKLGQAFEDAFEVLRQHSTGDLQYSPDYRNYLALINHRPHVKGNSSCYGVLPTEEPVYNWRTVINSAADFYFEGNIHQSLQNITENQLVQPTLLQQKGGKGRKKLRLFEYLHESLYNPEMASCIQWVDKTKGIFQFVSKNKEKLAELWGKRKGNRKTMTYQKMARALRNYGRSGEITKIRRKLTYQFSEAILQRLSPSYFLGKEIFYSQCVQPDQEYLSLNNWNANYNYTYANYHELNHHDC
Method in brief: as §1

ELF4 = ELF4 (Homo sapiens, UniProt Q99607 1-663); settings: protein: recombinant; tags: N-terminal GST; dsDNA, one strand shown
Sequence of ELF4 (Q99607 whole entry): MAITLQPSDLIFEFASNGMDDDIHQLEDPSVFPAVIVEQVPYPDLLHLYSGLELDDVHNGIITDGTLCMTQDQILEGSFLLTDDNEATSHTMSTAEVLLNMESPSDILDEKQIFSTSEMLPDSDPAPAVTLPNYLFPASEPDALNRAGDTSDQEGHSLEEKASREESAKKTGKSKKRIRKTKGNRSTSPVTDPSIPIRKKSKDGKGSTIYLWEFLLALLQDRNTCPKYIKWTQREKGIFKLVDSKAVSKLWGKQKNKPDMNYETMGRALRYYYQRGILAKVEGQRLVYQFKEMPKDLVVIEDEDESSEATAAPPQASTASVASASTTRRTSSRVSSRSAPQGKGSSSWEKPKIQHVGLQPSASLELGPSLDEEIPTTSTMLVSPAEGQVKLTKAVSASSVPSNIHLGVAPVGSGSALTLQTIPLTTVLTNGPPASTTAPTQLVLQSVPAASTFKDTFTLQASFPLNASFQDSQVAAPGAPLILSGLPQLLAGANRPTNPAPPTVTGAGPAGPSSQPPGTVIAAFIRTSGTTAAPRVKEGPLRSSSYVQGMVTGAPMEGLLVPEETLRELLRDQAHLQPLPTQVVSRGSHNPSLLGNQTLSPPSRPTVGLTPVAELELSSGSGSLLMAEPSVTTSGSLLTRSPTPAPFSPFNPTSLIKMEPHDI
Method in brief: as §1

ELK4 = target: T8, ELK4 (Homo sapiens, UniProt P28324-2 1-405); settings: protein: recombinant; tags: N-terminal GST; dsDNA, one strand shown
T8 sequence: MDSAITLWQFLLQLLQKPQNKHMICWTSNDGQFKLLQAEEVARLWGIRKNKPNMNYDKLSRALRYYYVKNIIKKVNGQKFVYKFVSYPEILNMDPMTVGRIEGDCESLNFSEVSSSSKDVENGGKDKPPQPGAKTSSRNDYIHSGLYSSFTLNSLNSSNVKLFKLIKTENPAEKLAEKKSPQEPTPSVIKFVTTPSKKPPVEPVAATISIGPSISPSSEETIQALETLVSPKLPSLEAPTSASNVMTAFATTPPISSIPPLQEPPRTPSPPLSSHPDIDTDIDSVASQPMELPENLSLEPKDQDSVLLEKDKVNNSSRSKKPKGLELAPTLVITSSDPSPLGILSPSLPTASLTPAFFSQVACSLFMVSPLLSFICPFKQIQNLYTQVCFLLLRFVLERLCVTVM
Method in brief: as §1

ETV2 = target: T9, ETV2 (Homo sapiens, UniProt O00321 1-342); settings: protein: recombinant; tags: N-terminal GST; dsDNA, one strand shown
T9 sequence: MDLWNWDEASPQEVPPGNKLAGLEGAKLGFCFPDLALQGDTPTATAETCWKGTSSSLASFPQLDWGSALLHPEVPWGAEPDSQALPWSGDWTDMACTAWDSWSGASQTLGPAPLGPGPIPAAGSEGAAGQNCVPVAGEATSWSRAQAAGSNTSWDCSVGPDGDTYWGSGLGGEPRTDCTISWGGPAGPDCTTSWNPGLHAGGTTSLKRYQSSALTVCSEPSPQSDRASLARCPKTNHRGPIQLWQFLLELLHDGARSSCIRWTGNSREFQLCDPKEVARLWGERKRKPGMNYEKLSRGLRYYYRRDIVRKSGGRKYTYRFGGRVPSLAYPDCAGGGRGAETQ
Method in brief: as §1

ELF3 = target: T10, ELF3 (Homo sapiens, UniProt P78545 1-371); settings: protein: recombinant; tags: N-terminal GST; dsDNA, one strand shown
T10 sequence: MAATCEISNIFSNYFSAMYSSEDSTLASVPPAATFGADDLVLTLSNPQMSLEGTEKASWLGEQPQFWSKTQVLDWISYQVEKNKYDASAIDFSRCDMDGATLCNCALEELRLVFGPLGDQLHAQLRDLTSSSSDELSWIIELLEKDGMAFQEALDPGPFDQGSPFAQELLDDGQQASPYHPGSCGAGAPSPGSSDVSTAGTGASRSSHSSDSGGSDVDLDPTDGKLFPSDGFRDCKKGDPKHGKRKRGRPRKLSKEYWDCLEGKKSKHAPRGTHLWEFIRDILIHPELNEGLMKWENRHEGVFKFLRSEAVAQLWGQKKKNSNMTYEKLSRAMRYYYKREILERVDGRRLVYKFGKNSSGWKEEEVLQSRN
Method in brief: as §1

CRX = CRX (Homo sapiens, UniProt O43186 1-299); settings: protein: recombinant; tags: N-terminal GST; dsDNA, one strand shown
Sequence of CRX (O43186 whole entry): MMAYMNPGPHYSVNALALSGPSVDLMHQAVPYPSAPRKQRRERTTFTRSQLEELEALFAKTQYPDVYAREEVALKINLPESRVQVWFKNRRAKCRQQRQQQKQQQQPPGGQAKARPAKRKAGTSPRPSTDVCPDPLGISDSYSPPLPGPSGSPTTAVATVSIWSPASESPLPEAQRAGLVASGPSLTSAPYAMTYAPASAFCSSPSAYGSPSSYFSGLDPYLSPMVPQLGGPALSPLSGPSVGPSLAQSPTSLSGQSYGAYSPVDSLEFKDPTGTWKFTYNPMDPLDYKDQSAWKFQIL
Method in brief: as §1

ETV1 = ETV1 (Homo sapiens, UniProt P50549 1-477); settings: protein: recombinant; tags: N-terminal GST; dsDNA, one strand shown
Sequence of ETV1 (P50549 whole entry): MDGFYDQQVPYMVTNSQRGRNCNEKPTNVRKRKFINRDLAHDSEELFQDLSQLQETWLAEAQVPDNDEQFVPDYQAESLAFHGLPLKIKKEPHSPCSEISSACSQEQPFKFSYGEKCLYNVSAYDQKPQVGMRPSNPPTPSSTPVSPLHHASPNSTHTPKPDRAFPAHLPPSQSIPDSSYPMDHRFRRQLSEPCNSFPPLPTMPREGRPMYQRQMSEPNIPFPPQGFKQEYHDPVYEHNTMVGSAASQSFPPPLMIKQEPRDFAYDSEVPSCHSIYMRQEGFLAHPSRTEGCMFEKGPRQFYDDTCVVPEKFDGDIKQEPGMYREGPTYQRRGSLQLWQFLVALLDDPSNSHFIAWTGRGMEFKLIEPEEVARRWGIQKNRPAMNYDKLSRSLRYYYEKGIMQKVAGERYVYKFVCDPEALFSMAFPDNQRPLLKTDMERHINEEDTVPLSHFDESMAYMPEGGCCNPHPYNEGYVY
Method in brief: as §1

## TATGTG
FLI1
  binding signal: 1 fold enrichment (6-mer frequency, TF over GST control)
ELK1
  binding signal: 1.08 fold enrichment (6-mer frequency, TF over GST control)
GABPA
  binding signal: 1.05 fold enrichment (6-mer frequency, TF over GST control)
ERG
  binding signal: 1.06 fold enrichment (6-mer frequency, TF over GST control)
ELF1
  binding signal: 1.06 fold enrichment (6-mer frequency, TF over GST control)
EHF
  binding signal: 1.07 fold enrichment (6-mer frequency, TF over GST control)
SPIB
  binding signal: 1.05 fold enrichment (6-mer frequency, TF over GST control)
FEV
  binding signal: 1.08 fold enrichment (6-mer frequency, TF over GST control)
ETV5
  binding signal: 1.13 fold enrichment (6-mer frequency, TF over GST control)
HSF1
  binding signal: 1.01 fold enrichment (6-mer frequency, TF over GST control)
SPIC
  binding signal: 1.22 fold enrichment (6-mer frequency, TF over GST control)
ELF4
  binding signal: 1.13 fold enrichment (6-mer frequency, TF over GST control)
ELK4
  binding signal: 1.17 fold enrichment (6-mer frequency, TF over GST control)
ETV2
  binding signal: 1.06 fold enrichment (6-mer frequency, TF over GST control)
ELF3
  binding signal: 1.16 fold enrichment (6-mer frequency, TF over GST control)
CRX
  binding signal: 1.09 fold enrichment (6-mer frequency, TF over GST control)
ETV1
  binding signal: 1.08 fold enrichment (6-mer frequency, TF over GST control)
